Reference: PubChem BioAssay (NCATS)
Inconclusive results are not listed. Entries that show only a call come without a potency. The source made the active and inactive calls. Unless noted, the call rests on the fitted dose curve; in most records, active means well fitted curve in the direction sought with a large enough effect; inconclusive means small, poorly fitted or top-dose-only effect, or another doubt; inactive means no such curve, though single readings can be large; an effect the other way counts as inactive or inconclusive.

Tests used:
[1] = NS1 protein of Zika virus - qHTS assay to identify small molecule inhibitors in human HEK 293 cells (AID 1347053); further: series mostly up to about 46 µM; nearly all actives have a fitted effect of over 55% in size
Outline: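 In this cell-based screen, HEK 293 cultures received compound for one hour before Zika MR766 at MOI = 0.5. NS1 was quantified 24 hours later by TR-FRET, normalized to virus-free wells and infected wells.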

[2] = molecular target: T1, Tyrosine-protein phosphatase non-receptor type substrate 1 (Homo sapiens) + Leukocyte surface antigen CD47 (Homo sapiens) (UniProt P78324+Q08722); test: CD47-SIRPalpha protein protein interaction - LANCE assay qHTS validation (AID 1347057; active means well fitted curve in the direction sought with a large enough effect in the signal ratio, with a control signal flat, not every such curve was filed as active; the % refers to the signal ratio; further: potency means the concentration at half of the fitted maximal effect)
T1 sequence (P78324 whole entry, looked up, the tested form may be a part): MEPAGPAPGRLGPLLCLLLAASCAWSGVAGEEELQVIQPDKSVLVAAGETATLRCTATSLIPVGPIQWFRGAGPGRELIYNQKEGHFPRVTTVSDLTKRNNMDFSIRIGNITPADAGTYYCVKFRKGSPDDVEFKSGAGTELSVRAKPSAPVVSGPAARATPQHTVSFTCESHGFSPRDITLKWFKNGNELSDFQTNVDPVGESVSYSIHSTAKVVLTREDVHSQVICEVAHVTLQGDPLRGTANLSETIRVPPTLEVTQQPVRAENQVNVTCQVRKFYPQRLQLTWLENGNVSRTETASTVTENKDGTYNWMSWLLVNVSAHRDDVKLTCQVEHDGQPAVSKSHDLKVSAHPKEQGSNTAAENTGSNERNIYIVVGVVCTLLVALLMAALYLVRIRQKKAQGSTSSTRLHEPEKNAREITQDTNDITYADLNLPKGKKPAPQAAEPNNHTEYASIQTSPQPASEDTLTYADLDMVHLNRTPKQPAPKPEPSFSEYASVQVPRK
T1 sequence (Q08722 whole entry, looked up, the tested form may be a part): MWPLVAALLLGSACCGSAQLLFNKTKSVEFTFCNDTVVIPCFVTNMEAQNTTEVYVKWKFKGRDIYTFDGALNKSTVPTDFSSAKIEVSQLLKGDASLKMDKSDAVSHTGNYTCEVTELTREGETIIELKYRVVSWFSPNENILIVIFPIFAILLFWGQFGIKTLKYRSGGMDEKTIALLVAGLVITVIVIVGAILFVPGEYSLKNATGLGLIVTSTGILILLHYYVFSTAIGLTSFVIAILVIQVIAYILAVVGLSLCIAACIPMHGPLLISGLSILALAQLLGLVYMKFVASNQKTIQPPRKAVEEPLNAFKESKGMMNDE
Outline: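 Inhibition of soluble CD47/SIRPalpha ectodomain association by titrated compounds, measured as 665/615 nm time-resolved FRET ratio after sequential 30 min room-temperature incubations.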

[3] = molecular target: T1, Tyrosine-protein phosphatase non-receptor type substrate 1 (Homo sapiens) + Leukocyte surface antigen CD47 (Homo sapiens); test: CD47-SIRPalpha protein protein interaction - HTRF assay qHTS validation (AID 1347058; active means well fitted curve in the direction sought with a large enough effect in the signal ratio, not every such curve was filed as active; the % refers to the signal ratio; further: series mostly up to about 38 µM)
Outline: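 Soluble extracellular domains (6His-CD47, Avi-tag-biotinylated SIRPalpha) in PBS pH 7.4 with 0.05% IGEPAL CA-630. Compounds were preincubated 30 min at RT with CD47 and anti-His-Eu, then SIRPalpha and SAV-XL665 were added. TR-FRET 665/615 ratio.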

[4] = molecular target: T1, Tyrosine-protein phosphatase non-receptor type substrate 1 (Homo sapiens) + Leukocyte surface antigen CD47 (Homo sapiens); test: CD47-SIRPalpha protein protein interaction - Alpha assay qHTS validation (AID 1347059);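 further: bead proximity luminescence from CD47 binding SIRPalpha after compound preincubation with SIRPalpha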; further: potency means the concentration at half of the fitted maximal effect
Outline: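 AlphaScreen signal between CD47-His (12.5 nM) and biotin-SIRPalpha (25 nM) soluble extracellular domains, bead-captured via Ni-NTA and streptavidin. Compounds, in 7-point titrations, met SIRPalpha 30 min before CD47; PBS pH 7.4 with 0.05% IGEPAL.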

[5] = molecular target: N-terminal Xaa-Pro-Lys N-methyltransferase 1 (Homo sapiens) (UniProt Q9BV86); test: qHTS Assay for Inhibitors of N-terminal methyltransferase 1 (NTMT1): LOPAC validation of the NTMT1 SAHH-coupled ThioGlo3 Assay (AID 1347143);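 further: SAH from peptide methylation measured as thiol fluorescence via SAHH coupling and ThioGlo3; nearly all actives have a fitted effect of over 70% in size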; further: potency means the concentration at half of the fitted maximal effect
Chain of N-terminal Xaa-Pro-Lys N-methyltransferase 1 (Homo sapiens) (Q9BV86 whole entry, looked up): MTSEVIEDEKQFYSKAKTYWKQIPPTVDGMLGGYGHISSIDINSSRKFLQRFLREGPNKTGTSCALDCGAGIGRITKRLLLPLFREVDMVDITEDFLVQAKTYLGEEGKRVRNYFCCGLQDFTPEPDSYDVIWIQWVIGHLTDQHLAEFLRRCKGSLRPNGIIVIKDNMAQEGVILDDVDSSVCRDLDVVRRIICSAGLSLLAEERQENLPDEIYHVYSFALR
Outline: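 NTMT1 125nM + cpds (various conc.), 1 min RT; add SAM 100uM/SAHH 10uM/ThioGlo3 15uM (addition mix). SAHH-coupled thiol detection, Ex340/Em450, t0 and 30 min RT; signal normalized to background. LOPAC 1280-cpd pilot.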

[6] = system: Zika virus NS2B-NS3 protease (unlinked); test: Optimization of GU AMC qHTS for Zika virus inhibitors: Unlinked NS2B-NS3 protease assay (AID 1347151); further: nearly all actives have a fitted effect of over 80% in size; further: potency means the concentration at half of the fitted maximal effect
Outline: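 Noncovalent NS2B hydrophilic domain–NS3 protease complex (25 nM final) in 10 mM Tris-HCl pH 8.0, 0.01% Tween 20; AMC substrate, room temperature 15 min (~20% conversion); fluorescence change normalized, 4-parameter Hill fit.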

[7] = molecular target: Parathyroid hormone/parathyroid hormone-related peptide receptor (Homo sapiens) (UniProt Q03431); test: qHTS for PTHR1 Agonists: Optimization Screen against the NCGC LOPAC library (AID 1347079);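 further: GloSensor cAMP luminescence in HEK-293 GP2 cells expressing human PTHR1 with IBMX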
Chain of Parathyroid hormone/parathyroid hormone-related peptide receptor (Homo sapiens) (Q03431 whole entry, looked up): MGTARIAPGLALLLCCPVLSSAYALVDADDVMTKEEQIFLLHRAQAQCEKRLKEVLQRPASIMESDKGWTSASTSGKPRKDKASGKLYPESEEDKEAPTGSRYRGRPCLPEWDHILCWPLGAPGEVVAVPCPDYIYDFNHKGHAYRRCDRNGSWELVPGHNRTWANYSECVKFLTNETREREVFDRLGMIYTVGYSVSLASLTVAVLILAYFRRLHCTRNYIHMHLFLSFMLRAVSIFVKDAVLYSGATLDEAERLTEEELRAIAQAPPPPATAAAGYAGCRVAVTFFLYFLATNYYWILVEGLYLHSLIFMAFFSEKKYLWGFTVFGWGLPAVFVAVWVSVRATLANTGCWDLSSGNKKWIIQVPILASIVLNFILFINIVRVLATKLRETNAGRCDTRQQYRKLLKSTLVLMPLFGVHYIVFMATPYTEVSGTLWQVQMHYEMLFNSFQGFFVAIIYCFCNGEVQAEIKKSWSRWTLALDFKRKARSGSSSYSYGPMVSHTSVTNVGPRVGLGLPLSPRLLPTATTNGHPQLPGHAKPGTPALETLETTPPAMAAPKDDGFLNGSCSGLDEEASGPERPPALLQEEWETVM
Outline: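 HEK-293 GP2 cells, PTHR1 + GloSensor cAMP; 3000 cells/well, o/n. Luciferin + IBMX 0.5mM each (stock), 1 hr 37C. Cpd titration, 1 hr 37C. Lum after 15 min RT. Ctrl M-PTH(1-15) top 10uM.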

Furin (Homo sapiens) = Furin (Homo sapiens) (UniProt P09958); test: Furin counterscreen qHTS for Zika virus inhibitors (AID 1347149);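 further: purified recombinant full-length human furin enzyme at 5 nM; fluorescence gain from furin cutting a BOC-RVRR-AMC peptide substrate over 15 min; top concentration of the series differs between compounds; nearly all actives have a fitted effect of over 70% in size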
Chain of Furin (Homo sapiens) (P09958 whole entry, looked up): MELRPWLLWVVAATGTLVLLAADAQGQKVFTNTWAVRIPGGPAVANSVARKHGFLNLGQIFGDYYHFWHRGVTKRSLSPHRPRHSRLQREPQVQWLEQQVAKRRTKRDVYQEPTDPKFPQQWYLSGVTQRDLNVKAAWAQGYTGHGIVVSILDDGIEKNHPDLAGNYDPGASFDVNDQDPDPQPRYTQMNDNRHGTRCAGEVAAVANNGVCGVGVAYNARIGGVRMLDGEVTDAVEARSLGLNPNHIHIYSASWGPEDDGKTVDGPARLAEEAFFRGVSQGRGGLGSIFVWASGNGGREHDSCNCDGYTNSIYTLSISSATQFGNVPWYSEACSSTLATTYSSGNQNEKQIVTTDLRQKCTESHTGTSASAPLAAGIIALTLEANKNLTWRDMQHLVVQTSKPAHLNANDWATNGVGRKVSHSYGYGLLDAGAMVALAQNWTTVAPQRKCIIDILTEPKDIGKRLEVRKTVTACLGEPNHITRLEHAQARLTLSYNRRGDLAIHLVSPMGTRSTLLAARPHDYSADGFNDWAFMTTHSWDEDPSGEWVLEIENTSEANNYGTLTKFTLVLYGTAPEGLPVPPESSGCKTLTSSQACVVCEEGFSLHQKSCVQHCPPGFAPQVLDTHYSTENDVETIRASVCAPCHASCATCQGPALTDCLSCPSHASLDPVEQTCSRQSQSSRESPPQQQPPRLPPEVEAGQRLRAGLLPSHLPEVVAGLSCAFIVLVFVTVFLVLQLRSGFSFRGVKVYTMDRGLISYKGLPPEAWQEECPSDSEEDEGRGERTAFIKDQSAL
Outline: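 Counterscreen measures cleavage of 2 microM BOC-RVRR-AMC, below its ~15 microM Km, by 5 nM full-length human furin at pH 7.0 after a 15-min compound preincubation. Inhibition derives from the 15-min fluorescence increase at 37C.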

Row | SMILES | Potency [1] | Potency [2] | outcome [3] | Potency [4] | Potency [5] | Potency [6] | Potency [7] | Potency (Furin (Homo sapiens))
1 | COc1ccccc1N1CCN(CCCCN2C(=O)c3ccccc3C2=O)CC1 | inactive | inactive | inactive | inactive | inactive | 23.8 µM (active) |  | 
2 | NCCCNCCCCNCCCN | inactive | inactive | inactive | inactive |  | inactive | inactive | 
3 | CCN1C(=O)C=CC1=O | inactive | inactive | inactive | inactive |  | inactive | inactive | 
4 | Nc1ccc(N2C(=O)c3ccccc3C2=O)c(Cl)c1 | inactive | inactive |  | inactive | inactive | inactive | inactive | 
5 | CCCc1c(-c2ccc(O)cc2)nn(-c2ccc(O)cc2)c1-c1ccc(O)cc1 | inactive | inactive |  | inactive | inactive |  | inactive | 
6 | Cc1nc(N=Nc2cc(S(=O)(=O)O)c3cc([N+](=O)[O-])cc(S(=O)(=O)O)c3c2)c(COP(=O)(O)O)c(C=O)c1O | inactive | inactive |  | inactive | 56.2 µM (active) | 26.7 µM (active) | inactive | inactive
7 | Cc1nc(N=Nc2ccc(C(=O)O)cc2)c(COP(=O)(O)O)c(C=O)c1O | inactive | inactive |  | inactive | inactive |  | inactive | 
8 | NC(=O)c1ccccc1 | inactive | inactive |  | inactive | inactive | inactive | inactive | 
9 | N#Cc1cc2nc(O)c(O)nc2cc1[N+](=O)[O-] | inactive | inactive |  | inactive | inactive | inactive | inactive | 
10 | COc1ccccc1N1CCN(CCCCNC(=O)c2ccc3ccccc3c2)CC1 | inactive | inactive |  | inactive | inactive | inactive | inactive | 
11 | Cc1ccc([N+](=O)[O-])cc1S(=O)(=O)N(C)C | inactive | inactive |  | inactive | inactive | inactive | inactive | 
12 | COc1cc(C(O)C(=O)O)ccc1O (stereo unspecified) | inactive | inactive |  | inactive | inactive | inactive | inactive | 
13 | CSC(N)=NCCC[C@H](N)C(=O)O | inactive | inactive |  | inactive | inactive |  | inactive | 
14 | CC1CCN(CC[C@H]2CCCN2S(=O)(=O)c2cccc(O)c2)CC1 | inactive | inactive |  | inactive | inactive |  | inactive | 
15 | COc1cccc(OC)c1OCCNCC1CSc2ccccc2O1 (stereo unspecified) | inactive | inactive | inactive | inactive |  | inactive |  | 
16 | O=C1Cc2c([nH]c3ccc(Br)cc23)-c2ccccc2N1 | inactive | inactive |  | inactive | 50.1 µM (active) | inactive | inactive | 
17 | CN(C)CCCc1cc(C(=O)Nc2ccc(-c3ccncc3)cc2)ccc1O | inactive | inactive | inactive | inactive |  | inactive |  | 
18 | O=c1[nH]c(=O)c2nc3ccccc3nc2[nH]1 | inactive | inactive |  | inactive | 56.2 µM (active) |  | inactive | 
19 | C[N+](C)(C)CC=O | inactive | inactive |  | inactive | inactive | inactive | inactive | 
20 | O=C(O)/C(=C/c1c(C(=O)O)[nH]c2cc(Cl)cc(Cl)c12)c1ccccc1 | inactive | inactive |  | inactive | inactive | inactive | inactive | 
21 | Nc1nc2c(nc(Br)n2C2OC3COP(=O)(O)O[C@@H]3C2O)c(=O)[nH]1 (stereo partly specified) | inactive | inactive |  | inactive | inactive | inactive | inactive | 
22 | O[Si](CCCN1CCCCC1)(c1ccc(F)cc1)C1CCCCC1 (stereo unspecified) | inactive | inactive |  | inactive | inactive | inactive | inactive | 
23 | O=C(O)C1=CC(=C(c2ccc(O)c(C(=O)O)c2)c2ccc(O)c(C(=O)O)c2)C=CC1=O | inactive | 11.7 µM (active) |  | 0.464 µM (active) | 25.1 µM (active) | 21.2 µM (active) | inactive | 
24 | Cc1nc(N=Nc2ccc(S(=O)(=O)O)cc2S(=O)(=O)O)c(COP(=O)(O)O)c(C=O)c1O | inactive | inactive |  | inactive | inactive | inactive | inactive | inactive
25 | COc1ccc(-c2cc3ncc(C)n3c(Nc3ncccc3C(N)=O)n2)cc1OC | inactive | inactive |  | inactive | 56.2 µM (active) | 26.7 µM (active) | inactive | 
26 | COc1cc(/C=C(\C#N)C(=O)c2ccc(O)c(O)c2)cc(I)c1O | inactive | inactive |  | inactive | 50.1 µM (active) |  | inactive | 
27 | N[C@@H](CCCC(=O)O)C(=O)O | inactive | inactive |  | inactive | inactive |  | inactive | 
28 | Fc1ccc(CN(C2=NCCN2)c2c(Cl)cccc2Cl)cc1 | inactive | inactive |  | inactive | inactive |  | inactive | 
29 | Oc1cc(O)c2c(c1)O[C@H](c1ccc(O)c(O)c1)[C@@H](O)C2 | inactive | inactive |  | inactive | 44.7 µM (active) |  | inactive | 
30 | O=[N+]([O-])c1cccc2cn[nH]c12 | inactive | inactive |  | inactive | inactive | inactive | inactive | 
